Source: PubChem (National Center for Advancing Translational Sciences (NCATS))
Most compounds without a hit are left out; they make up all but 2.6% or so of the library.
BRCA1 expr up = qHTS Assay to Identify Small Molecule Activators of BRCA1 Expression | MCF7-BRCA1-FFLuc reporter, luminescence, 48 h; response scale: scaled: vehicle 0%, 10 µM genistein 100% | Potency, µM (series often up to 46.1 µM), inactives show top-dose activation, actives largely listed as activators | 380,000 compounds, 1.1% hits | AID 624202, 2012; also: nearly all actives have a fitted effect of over 80% in size
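MCF7-BRCA1-FFLuc, 2000 cells/well; 2 h attach, 37 °C/5% CO2; compound 48 h; luciferase substrate 15 min; luminescence end-point. Norm. to genistein 10 microM max activation and DMSO; concentration-response curves fitted.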
HEK293 tox = qHTS of GLP-1 Receptor Inverse Agonists: Cytotox Screen; HEK293 cAMP-luciferase reporter cells, luminescence, 24 h; Potency, µM (top dose mostly 38.3 µM), inactives show at the highest dose activity change, negative = inhibition, actives largely listed as inhibitors; 410,000 compounds, 0.13% hits;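 also: loss of luciferase light is scored as toxicity; % is scaled to controls: 0 for no effect and ±100 for the full control effect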
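Cells in DMEM/10% Nu serum/1% pen-strep, 1536-well format. Pre-incubated 12 h, dosed with 23 nL compound, incubated a further 24 h. Luciferase detection, 12 min at room temp, luminescence.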
GLP1R inv ag = qHTS of GLP-1 Receptor Inverse Agonists (Inhibition Mode). AID 624417, 2012. Potency, µM (doses to about 38.3 µM), for inactives: at the top dose activity change, negative = inhibition, actives largely listed as inhibitors. Glucagon-like peptide 1 receptor (Homo sapiens), P43220. HEK293 GLP-1R CRE-luciferase, luminescence, 24 h; GLP-1R form is constitutively active. 410,000 compounds, 1.6% hits; also: % is scaled to controls: 0 for no effect and ±100 for the full control effect; nearly all actives have a fitted effect of over 55% in size
Target sequence (P43220 whole entry, looked up): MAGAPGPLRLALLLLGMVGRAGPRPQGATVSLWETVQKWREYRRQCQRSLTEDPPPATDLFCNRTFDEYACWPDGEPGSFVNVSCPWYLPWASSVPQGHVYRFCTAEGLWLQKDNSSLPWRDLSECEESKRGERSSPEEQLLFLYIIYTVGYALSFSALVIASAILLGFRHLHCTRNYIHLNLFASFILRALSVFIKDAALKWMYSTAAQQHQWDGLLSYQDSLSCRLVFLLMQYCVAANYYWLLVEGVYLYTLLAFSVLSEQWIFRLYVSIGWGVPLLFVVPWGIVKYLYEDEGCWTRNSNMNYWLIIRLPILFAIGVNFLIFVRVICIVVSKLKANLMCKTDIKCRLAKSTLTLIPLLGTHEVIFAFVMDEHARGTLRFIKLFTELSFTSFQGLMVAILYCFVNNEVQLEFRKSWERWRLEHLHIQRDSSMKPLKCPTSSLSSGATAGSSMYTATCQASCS
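Readout was luciferase luminescence, measured 12 min after detection reagent at room temperature. Beforehand, GLP-1R reporter HEK293 cells had sat 12 h, then received compounds for 24 hr at 37 deg C.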
GLP1R ag = qHTS of GLP-1 Receptor Agonists | Glucagon-like peptide 1 receptor (Homo sapiens), P43220 | HEK293 GLP-1R CRE-luciferase, luminescence, 4-6 h; cells express a hypersensitive GLP-1R form | Potency, µM (series often up to 45.6 µM), for the others: at the highest dose activation, hits mostly activators | 380,000 compounds, 0.007% hits | AID 624172, 2012; also: % of control where 0% means no effect
The depositor's hits bear a star. Calls follow the shape of the dose curve; as a rule, active = well fitted curve in the direction sought with a large enough effect; inconclusive = small, poorly fitted or top-dose-only effect, or another doubt; inactive = no such curve, though single readings can be large; an effect the other way counts as inactive or inconclusive. Potency is read from the fitted curve at half-maximal effect.

Screening CO/N=C(/C(=O)N[C@@H]1C(=O)N2C(C(=O)O)=CCS[C@H]12)c1csc(N)n1 returned GLP1R ag -3%.
Screening COc1cccc(-c2ccnc3c(-c4ccc(F)cc4)c(C)nn23)c1 returned BRCA1 expr up 0%, HEK293 tox -4%, GLP1R inv ag 14% and GLP1R ag 0%.
For O=C(CCN1CCCC1)Nc1cccc(Br)c1 the results were BRCA1 expr up -7%, HEK293 tox 14%, GLP1R inv ag -11% and GLP1R ag -2%.
For CC(=O)c1sc(NC(=O)c2ccc(Cl)cc2)nc1C the results were BRCA1 expr up 3.2µM*, HEK293 tox -1%, GLP1R inv ag 13% and GLP1R ag 10%.
Screening CCCN(CC(=O)Nc1ccccc1OC)C(=O)CC1CCCC1 returned BRCA1 expr up -24%, HEK293 tox 14%, GLP1R inv ag 8.9µM* and GLP1R ag 1%.
For CCN(CCn1cccn1)C(=O)c1cc(COc2ccccc2SC)on1 the results were BRCA1 expr up 11µM*, HEK293 tox 3%, GLP1R inv ag -13% and GLP1R ag -13%.
`C/C(=C(\CCO)SSCC1CCCO1)N(C=O)Cc1cnc(C)nc1N` (stereo not drawn) gave GLP1R ag -1%.
Screening CCCC1=Nc2cc(C(=O)NCCCOC(C)C)ccc2Sc2ccccc21 returned BRCA1 expr up -83%, HEK293 tox -23%, GLP1R inv ag 3% and GLP1R ag 5%.
`CCOC(=O)c1cnc(-n2nc(C)cc2C)nc1NCc1ccc2c(c1)OCO2` gave BRCA1 expr up -26%, HEK293 tox inconclusive, GLP1R inv ag 3.5µM* and GLP1R ag -2%.
For CC(OC(=O)CNC(=O)c1ccccc1F)C(=O)Nc1nc(-c2ccccc2)cs1 (stereo not drawn) the results were BRCA1 expr up 6.3µM*, HEK293 tox -8%, GLP1R inv ag 11% and GLP1R ag 2%.
`Cc1cccc(NC(=O)C(c2ccccc2Cl)N2CCOCC2)c1` (stereo not drawn) gave BRCA1 expr up 0%, HEK293 tox -1%, GLP1R inv ag inconclusive and GLP1R ag 2%.
`CNc1ccc(/C=C2\C=Cc3ccccc32)cc1Br` gave BRCA1 expr up 7%.
For COc1cc(S(=O)(=O)NCCc2c(C)[nH]c3ccc(C)cc23)ccc1Br the results were HEK293 tox 0% and GLP1R inv ag 10µM*.
`O=C(CNC(=S)N(Cc1ccccc1)Cc1cccs1)NCc1ccc(F)cc1` gave BRCA1 expr up -45%, HEK293 tox -24%, GLP1R inv ag 2.8µM* and GLP1R ag 7%.
`O=C(c1ccc(Cl)c([N+](=O)[O-])c1)N1CCN(S(=O)(=O)c2ccc(Cl)cc2)CC1` gave BRCA1 expr up -55%, HEK293 tox -9%, GLP1R inv ag inconclusive and GLP1R ag -3%.
Screening O=C(c1ccco1)N1CCC(c2nc3c(nnn3Cc3ccccc3Cl)c(=O)[nH]2)CC1 returned BRCA1 expr up -21%, HEK293 tox -15%, GLP1R inv ag 49% and GLP1R ag 15%.
Screening Cc1ccc(OCc2ccc(C(=O)NN)o2)c([N+](=O)[O-])c1 returned BRCA1 expr up 5%, HEK293 tox 4%, GLP1R inv ag 14% and GLP1R ag 19%.
For Cn1c(SCc2ccc(F)cc2)nc2ccc(C(=O)NCc3cccc(Cl)c3)cc21 the results were HEK293 tox -8% and GLP1R inv ag -10%.
COc1ccc(NS(=O)(=O)c2ccc(O)c(NC(=O)c3ccc(S(=O)(=O)N4CCCCCC4)cc3)c2)cc1 was read as BRCA1 expr up -23%, HEK293 tox -9%, GLP1R inv ag -24% and GLP1R ag 2%.
For O=C(NCCc1ccccc1F)c1cccc2cccnc12 the results were BRCA1 expr up 2µM*, HEK293 tox -7%, GLP1R inv ag 15% and GLP1R ag 22%.
Screening COc1ccc(S(=O)(=O)N2CCN(C(=O)CCNC(=O)c3ccccc3Cl)CC2)cc1 returned BRCA1 expr up -24%, HEK293 tox 1%, GLP1R inv ag 15% and GLP1R ag 0%.
COc1ccc(-c2[nH]c(-c3ccc4c(c3)OCO4)nc2-c2ccccc2)cc1 was read as BRCA1 expr up -86%, HEK293 tox inconclusive, GLP1R inv ag 1.8µM* and GLP1R ag -10%.
`CCOc1cc(S(=O)(=O)n2cc(-c3ccc(F)cc3)c(N)n2)cc(OCC)c1OCC` gave BRCA1 expr up -63%, HEK293 tox inconclusive, GLP1R inv ag 2.2µM* and GLP1R ag 1%.
For COc1cc(NC(=O)C(c2ccccc2)c2ccccc2)c(C(=O)O)cc1OC the results were BRCA1 expr up -9%, HEK293 tox 1%, GLP1R inv ag 23% and GLP1R ag 10%.
CCn1nc(NS(=O)(=O)c2ccccc2)c2cc3cccc(C)c3nc21 was read as BRCA1 expr up 0%, HEK293 tox -4%, GLP1R inv ag 0% and GLP1R ag 3%.
For CC(=O)c1ccc(NC(=O)C2CCN(S(=O)(=O)c3cccs3)CC2)cc1 the results were BRCA1 expr up 8.9µM*, HEK293 tox 3%, GLP1R inv ag 0% and GLP1R ag 25%.
For CCCCCCC(O)(c1ccccc1)C(CN1CCOCC1)c1ccccc1 (stereo not drawn) the results were BRCA1 expr up -44%, HEK293 tox inconclusive, GLP1R inv ag 3.5µM* and GLP1R ag -1%.
Screening O=S1(=O)c2ccc(Br)cc2OC(COCc2ccccc2)CN1Cc1ccccc1 (stereo not drawn) returned BRCA1 expr up -16%, HEK293 tox -6%, GLP1R inv ag 10µM* and GLP1R ag 11%.
`Fc1ccc(N2CCN(Cc3cccn3-c3nnc(N4CCN(C5CCCCC5)CC4)s3)CC2)cc1` gave BRCA1 expr up 26%, HEK293 tox 0%, GLP1R inv ag 13% and GLP1R ag 0%.
`C(=C\c1c[nH]c2ccccc12)/c1ccc2ccccc2n1` gave BRCA1 expr up -1%.
`NC(=S)Nc1nc2ccccc2s1` gave BRCA1 expr up -9%, HEK293 tox inconclusive, GLP1R inv ag 4.5µM* and GLP1R ag 8%.
For CCC(=O)Nc1ccc(C(=O)NNC(=O)c2ccccc2)cc1 the results were BRCA1 expr up 1%, HEK293 tox 4%, GLP1R inv ag 12% and GLP1R ag 5%.
Screening C#CCN(C)CC/C=C1\c2ccccc2CSc2ccccc21 returned BRCA1 expr up -9%, HEK293 tox -3%, GLP1R inv ag 4.5µM* and GLP1R ag 2%.
Screening CC1CCC(C(C)C)C(OCC(O)CNC(C)(C)C)C1 (stereo not drawn) returned BRCA1 expr up -2%, HEK293 tox -15%, GLP1R inv ag 11µM* and GLP1R ag 12%.
For Cc1cc(N2CCOCC2)nc2ccc(NC(=O)CCC(=O)N3CCN(c4cccc(C(F)(F)F)c4)CC3)cc12 the results were BRCA1 expr up -67%, HEK293 tox -18%, GLP1R inv ag 10µM* and GLP1R ag -2%.
